Assay [1] is described as follows: compounds binding Alexa647 anti-His antibody – biochemical, small-molecule microarray, 635 nm fluorescence, artefact control for SMM control protein annotation, primary screen (AID 1128).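 Also: score merges feature fluorescence with signal-to-noise for each printed compound spot.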 The settings on record: higher = more signal.
Assay [2] relates to Human papillomavirus type 1a E7 protein (residues 1-88). Kind of assay: HPV1a E7 small-molecule binders, primary screen, biochemical, small-molecule microarray, residues 1-88, 635 nm (AID 1129). The settings on record: small-molecule microarray binding, fluorescence 635 nm; higher = more signal.
Assay [3] deals with Focal adhesion kinase 1 (Homo sapiens) (UniProt Q05397). Kind of assay: PTK2 protein binding on printed compound slides – biochemical, small-molecule microarray, 635/667 nm fluorescence, BSA, DTT, primary screen (AID 1130).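 Also: composite of spot emission at 667 nm and signal to noise over triplicate slides.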 The settings on record: 635 nm fluorescence, higher = more signal.
Focal adhesion kinase 1 (Homo sapiens), sequence (Q05397 whole entry, looked up): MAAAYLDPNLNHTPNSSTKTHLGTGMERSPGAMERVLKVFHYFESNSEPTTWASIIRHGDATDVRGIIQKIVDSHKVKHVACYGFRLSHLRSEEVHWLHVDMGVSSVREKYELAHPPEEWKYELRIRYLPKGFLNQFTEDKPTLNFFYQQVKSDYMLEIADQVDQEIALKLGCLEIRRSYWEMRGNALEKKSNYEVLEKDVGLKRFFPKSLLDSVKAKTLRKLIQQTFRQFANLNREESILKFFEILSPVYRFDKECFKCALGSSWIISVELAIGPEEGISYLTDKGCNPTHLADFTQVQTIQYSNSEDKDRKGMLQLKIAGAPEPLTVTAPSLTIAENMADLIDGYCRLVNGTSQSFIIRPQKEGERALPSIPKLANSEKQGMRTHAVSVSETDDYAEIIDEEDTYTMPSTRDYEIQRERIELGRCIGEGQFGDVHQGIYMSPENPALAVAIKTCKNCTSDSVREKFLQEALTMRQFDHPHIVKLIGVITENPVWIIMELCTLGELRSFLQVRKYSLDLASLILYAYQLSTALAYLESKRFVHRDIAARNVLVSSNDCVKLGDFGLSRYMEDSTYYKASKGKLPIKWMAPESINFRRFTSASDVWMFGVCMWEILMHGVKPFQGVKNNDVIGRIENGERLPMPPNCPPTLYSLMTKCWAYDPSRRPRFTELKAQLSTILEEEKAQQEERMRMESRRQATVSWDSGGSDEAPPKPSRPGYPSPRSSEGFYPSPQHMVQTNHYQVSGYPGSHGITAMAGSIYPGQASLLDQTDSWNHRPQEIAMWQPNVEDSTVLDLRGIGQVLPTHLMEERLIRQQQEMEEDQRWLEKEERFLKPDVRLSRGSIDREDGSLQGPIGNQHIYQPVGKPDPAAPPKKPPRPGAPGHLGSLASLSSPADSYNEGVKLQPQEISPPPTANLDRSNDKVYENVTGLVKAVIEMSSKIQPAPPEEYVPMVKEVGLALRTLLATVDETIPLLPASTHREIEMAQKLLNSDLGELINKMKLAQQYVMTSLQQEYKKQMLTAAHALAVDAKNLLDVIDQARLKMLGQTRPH
Assay [4] concerns Fibrinogen (Alexa647-labelled). Kind of assay: Alexa647-fibrinogen binding to printed small molecules – biochemical, small-molecule microarray, 635/667 nm fluorescence, artefact control for SMM control-protein annotation, profiling panel (AID 1131).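 Also: z-score merges 667 nm fluorescence with per-spot signal-to-noise over triplicate slides.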 The following applies: fibrinogen-A647 binding fluorescence, higher = more signal.
In assay [5] the target is Follistatin (Homo sapiens) (UniProt P19883). Kind of assay: FST protein binding to printed compounds – biochemical, small-molecule microarray, 635/667 nm fluorescence, primary screen (AID 1132). The settings on record: 635 nm fluorescence, higher = more signal.
Follistatin (Homo sapiens), sequence (P19883 whole entry, looked up): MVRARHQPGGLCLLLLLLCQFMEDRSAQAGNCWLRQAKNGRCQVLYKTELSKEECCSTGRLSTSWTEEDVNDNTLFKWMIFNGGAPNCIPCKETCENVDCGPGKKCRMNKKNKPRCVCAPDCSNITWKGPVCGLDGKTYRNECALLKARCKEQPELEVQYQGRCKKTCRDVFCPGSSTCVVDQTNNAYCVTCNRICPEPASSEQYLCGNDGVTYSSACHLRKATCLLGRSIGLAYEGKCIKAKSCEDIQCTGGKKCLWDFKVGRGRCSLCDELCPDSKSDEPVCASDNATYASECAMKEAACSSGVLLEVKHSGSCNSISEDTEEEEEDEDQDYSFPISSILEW
Assay [6] addresses Fibroblast growth factor 2 (Homo sapiens) (UniProt P09038). Kind of assay: basic fibroblast growth factor binding to printed compounds – biochemical, small-molecule microarray, 635/667 nm fluorescence, primary screen (AID 1133). The settings on record: FGF2, fluorescence 635/667, higher = more signal.
The nature of assay [7]: JC-1 mitochondrial potential readout, lung cancer cells – cell-based, A549, JC-1 fluorescence, basal, 24 h, 100 nL, profiling panel (AID 1138).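 Also: A549 lung adenocarcinoma cells under basal conditions with no added stimulus; test concentration not given here.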 The following applies: higher = more signal.
For another assay, the system named is Lefty1. Kind of assay: Lefty1 protein binding to printed compounds – biochemical, small-molecule microarray, 635/667 nm fluorescence, primary screen (AID 1139). The settings on record: fluorescence 635/667, higher = more signal.
Assay [8] deals with wheat germ agglutinin (Triticum aestivum), Alexa647-labelled. As to the kind of experiment: Alexa647-WGA lectin binding to printed small molecules – biochemical, small-molecule microarray, 635/667 nm fluorescence, artefact control for SMM control-protein annotation, profiling panel (AID 1140).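 Also: score merges 667 nm feature emission with signal to noise over triplicate slides.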 The following applies: WGA-A647 binding, 635 nm fluorescence, higher = more signal.
Assay [9] has as its target Luciferin 4-monooxygenase (Photinus pyralis) (UniProt P08659). Kind of assay: inhibition of purified Photinus pyralis luciferase – biochemical, luminescence, purified enzyme, 2006 set, primary screen (AID 1141).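 Also: cell-free assay with purified firefly luciferase at 100 ng per well in PBS; test concentration not given here.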 The settings on record: purified firefly luciferase, SteadyGlo luminescence, 30 min; higher = more signal, called active from +8 up or from −8 down.
In assay [10] the test system is Wnt5a (protein binding on small-molecule microarray). As to the kind of experiment: small molecules binding Wnt5a protein – biophysical, small-molecule microarray, 635/667 nm fluorescence, primary screen (AID 1142).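 Also: fluorescence read at 667 nm with signal to noise per printed feature.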 The following applies: 635 nm fluorescence, higher = more signal.
Assay [11] is described as follows: ATP-based viability of Huh7 replicon cells – cell-based, CellTiter-Glo luminescence, basal, 48 h, cytotoxicity control for HCV replication inhibitor project, primary screen (AID 1143).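 Also: Huh7 hepatoma cells carrying a hepatitis C replication reporter with no stimulus; test concentration not given here.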 The following applies: higher = more signal, called active from +8 up or from −8 down.
Assay [12] can be described thus: Pseudomonas biofilm growth suppression – PAO1 strain, BacTiter-Glo luminescence, LB-PBS, primary screen (AID 1144). The following applies: P. aeruginosa PAO1 biofilm, 12 h, higher = more signal.
Assay [13] in a line: basal CRE-LacZ reporter activity in PC12 – cell-based, unstimulated, primary screen (AID 1145). The settings on record: no forskolin, luminescence, 4.5 h, higher = more signal, called active from +8 up or from −8 down.
A short description of assay [14]: forskolin-driven CRE-LacZ activity in PC12 – cell-based, CRE-LacZ reporter, forskolin-stimulated, primary screen (AID 1146).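 Also: PC12 cells with 6xCRE LacZ reporter stimulated by forskolin 10 µM; beta-galactosidase reporter signal reflecting CREB driven transcription.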 The settings on record: luminescence, 4.5 h, higher = more signal, called active from +8 up or from −8 down.
Assay [15] concerns the target Streptavidin (Streptomyces avidinii) (UniProt P22629). Kind of assay: compounds binding control protein streptavidin – biophysical, small-molecule microarray, 635/667 nm fluorescence, artefact control for SMM compound annotation, primary screen (AID 1147).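 Also: signal reflects streptavidin binding to arrayed compounds as a control protein.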 The settings on record: higher = more signal.
Assay [16] can be described thus: probe aInhba binding on compound microarray – biochemical, small-molecule microarray, 635/667 nm fluorescence, primary screen (AID 1148).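 Also: score merges 667nm spot fluorescence with signal-to-noise for antibody binding to printed compounds.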 The settings on record: higher = more signal.
The target of assay [17] is Torsin-1A (Homo sapiens) (UniProt O14656). As to the kind of experiment: TOR1A wild-type binding on microarray – cell lysate, small-molecule microarray, lysate, 635/667 nm, primary screen (AID 1149). The following applies: COS7 hTOR1A-WT lysate, 635 nm fluorescence, higher = more signal.
Torsin-1A (Homo sapiens), sequence (O14656 whole entry, looked up): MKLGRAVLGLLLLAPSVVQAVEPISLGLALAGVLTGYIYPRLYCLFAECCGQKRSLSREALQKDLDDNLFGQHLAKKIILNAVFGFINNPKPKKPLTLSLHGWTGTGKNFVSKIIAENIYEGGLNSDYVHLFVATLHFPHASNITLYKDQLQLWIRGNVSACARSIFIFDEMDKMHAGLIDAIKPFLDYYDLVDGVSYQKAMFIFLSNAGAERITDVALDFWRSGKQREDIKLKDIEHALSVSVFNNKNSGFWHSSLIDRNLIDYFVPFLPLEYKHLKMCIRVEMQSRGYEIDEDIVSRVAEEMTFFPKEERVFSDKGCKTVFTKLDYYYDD
Assay [18] has the same target. As to the kind of experiment: torsin A mutant lysate binding on microarrays – cell lysate, small-molecule microarray, COS7 lysate, 635/667 nm fluorescence, primary screen (AID 1150).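 Also: score pools 667 nm emission and signal to noise measuring lysate protein binding.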 The settings on record: COS7 hTOR1A mutant lysate, 635 nm fluorescence, higher = more signal.
The subject of assay [19] is Sonic hedgehog protein (Shh). Kind of assay: Sonic hedgehog microarray binding compounds – biochemical, small-molecule microarray, 635/667 nm fluorescence, primary screen (AID 1151).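 Also: Shh protein binding to compounds spotted on small-molecule microarray slides; score combines spot fluorescence intensity with signal-to-noise across triplicate slides.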 The following applies: 635 nm fluorescence, higher = more signal.

Calls of active or inactive are those of the source. Unless noted, no rule for the calls is given here.

Luciferin 4-monooxygenase (Photinus pyralis), sequence (P08659 whole entry, looked up): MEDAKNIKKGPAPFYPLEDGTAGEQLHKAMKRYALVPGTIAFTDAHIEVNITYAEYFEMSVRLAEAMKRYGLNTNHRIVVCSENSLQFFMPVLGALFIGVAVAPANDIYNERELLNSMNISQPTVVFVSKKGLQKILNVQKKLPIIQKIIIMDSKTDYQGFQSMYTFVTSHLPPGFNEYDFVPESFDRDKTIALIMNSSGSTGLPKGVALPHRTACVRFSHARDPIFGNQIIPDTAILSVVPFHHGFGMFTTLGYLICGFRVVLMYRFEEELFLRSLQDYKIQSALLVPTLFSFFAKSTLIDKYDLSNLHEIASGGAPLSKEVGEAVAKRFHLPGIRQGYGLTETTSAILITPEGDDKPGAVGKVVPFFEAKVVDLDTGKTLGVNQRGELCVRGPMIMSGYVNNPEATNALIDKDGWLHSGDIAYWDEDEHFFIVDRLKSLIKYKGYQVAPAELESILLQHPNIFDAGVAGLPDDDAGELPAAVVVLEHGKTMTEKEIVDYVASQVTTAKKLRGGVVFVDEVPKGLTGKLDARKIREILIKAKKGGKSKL
Streptavidin (Streptomyces avidinii), sequence (P22629 whole entry, looked up): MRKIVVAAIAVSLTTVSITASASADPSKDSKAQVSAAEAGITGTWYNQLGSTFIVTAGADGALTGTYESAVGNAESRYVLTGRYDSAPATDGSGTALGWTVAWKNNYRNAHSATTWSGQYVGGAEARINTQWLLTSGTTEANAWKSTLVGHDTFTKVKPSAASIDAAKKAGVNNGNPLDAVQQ
Fibroblast growth factor 2 (Homo sapiens), sequence (P09038 whole entry, looked up): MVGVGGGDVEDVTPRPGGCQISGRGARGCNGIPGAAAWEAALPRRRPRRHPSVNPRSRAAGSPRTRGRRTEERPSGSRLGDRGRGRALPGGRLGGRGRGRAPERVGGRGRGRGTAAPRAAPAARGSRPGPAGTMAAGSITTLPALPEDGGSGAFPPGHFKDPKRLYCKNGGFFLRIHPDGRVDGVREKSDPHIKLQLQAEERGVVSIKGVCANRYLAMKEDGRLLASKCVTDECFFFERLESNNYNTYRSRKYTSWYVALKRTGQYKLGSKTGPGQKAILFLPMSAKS

Turning to `C=C[C@H](CO)NS(=O)(=O)c1ccc(Br)cc1`, the composite z-score amounted to 0.461 in [1]; 0.446 in assay [2]; 0.179 in [3]; 0.28 in assay [4]; 1.06 in [5]; 0.464 in assay [6]. Also, the composite z-score in the assay with Lefty1 was 0.28; in assay [8] it was 0.279; in assay [10] it was -0.269; in [15], 0.257; in [16], -0.159; in the assay with Torsin-1A (Homo sapiens) [17], 0.0757. Also, the values for the composite z-score (with Torsin-1A (Homo sapiens) [18]; in [19]) were -0.0632 and 0.156, respectively. The z-score is 1.19 in assay [7]; -0.877 (inactive) in assay [9]; 0.116 (inactive) in assay [11]; 0.564 (inactive) in assay [12]; 0.643 (inactive) in assay [13]; 1.79 (inactive) in [14].

Turning to `O=C1O[C@H](c2ccccc2)[C@H](c2ccccc2)N2[C@H]1[C@@H](C(=O)N1CCCCCCC1)[C@]1(C(=O)Nc3ccc(C#CCCO)cc31)[C@H]2c1ccccc1OCCO`, the composite z-score in assay [1] was found to be 3.55; in [2] it was 1.36; in [3], 5.56; in assay [4] it was 1.02; in assay [5], 1.58; in assay [6], 1.16. In addition, the composite z-score is 1.93 in the assay with Lefty1; 1.64 in assay [8]; 2.73 in [10]; 4.08 in [15]; 2.33 in assay [16]; 3.84 with Torsin-1A (Homo sapiens) [17]. Further, the composite z-score in the assay with Torsin-1A (Homo sapiens) [18] worked out at 3.83; in assay [19], 2.53. Also, the z-score was 0.372 in assay [7]; -1.35 (inactive) in assay [9]; -3.61 (inactive) in [11]; 0.999 (inactive) in assay [12]; -0.698 (inactive) in [13]; -1.19 (inactive) in assay [14].

Regarding `C=CCC(OC(C)=O)[C@@H]1[C@@H](N(Cc2ccc(-c3cccc(C(F)(F)F)c3)o2)C(=O)c2ccc(C)cc2)c2cc(OCCCO)ccc2N1C(=O)Cc1ccc2ccccc2c1` (stereo not given in full), the composite z-score is 0.357 in [1]; -1.49 in [2]; 0.0103 in assay [3]; 0.658 in [4]; 0.107 in assay [5]; -0.358 in [6]. The composite z-score in the assay with Lefty1 was -0.454; in [8], 0.234; in [10], -0.125; in assay [15] it was -0.269; in assay [16] it was -0.024; with Torsin-1A (Homo sapiens) [17] it was -0.563. Also, the composite z-score is -0.702 in the assay with Torsin-1A (Homo sapiens) [18] and 0.223 in assay [19]. Moreover, the z-score is 0.71 in [7]; -0.453 (inactive) in assay [9]; -0.0329 (inactive) in assay [11]; -0.568 (inactive) in assay [12]; -1.1 (inactive) in [13]; -0.0977 (inactive) in assay [14].

With `O=C1O[C@@H](c2ccccc2)[C@@H](c2ccccc2)N2[C@@H](c3ccccc3OCCO)[C@]3(C(=O)Nc4ccccc43)[C@@H](C(=O)Nc3nc4ccccc4s3)[C@H]12`, the composite z-score was 0.858 in assay [1]; 1.23 in assay [2]; 0.467 in [3]; 0.865 in assay [4]; 0.778 in assay [5]; 0.188 in assay [6]. In addition, the composite z-score in the assay on Lefty1 worked out at 1.62; in assay [8] it was 1.17; in [10], 0.371; in assay [15], 1.9; in assay [16], 0.286; with Torsin-1A (Homo sapiens) [17] it was 0.469. The composite z-score with Torsin-1A (Homo sapiens) [18] was determined as 0.972; in assay [19], 2.03. Besides, the z-score in assay [7] was -2; in assay [9], -0.237 (inactive); in assay [11], -5.91 (inactive); in assay [12], -0.311 (inactive); in assay [13] it was 0.568 (inactive); in [14], 3.07 (inactive).

For the compound `CC(=O)n1cc(C(O)C2C=CC3C(=O)N(c4ccccc4)C(=O)C3N2Nc2ccc([N+](=O)[O-])cc2)c2ccccc21` (stereo not given), the composite z-score in [1] is 3.33; in assay [2], 0.981; in assay [3], 0.457; in assay [4], 0.916; in assay [5] it was 0.347; in [6], -0.105. For the same compound, the composite z-score was -0.719 with Lefty1; 1.45 in assay [8]; 0.199 in assay [10]; 0.808 in assay [15]; -0.0371 in assay [16]; -0.268 in the assay with Torsin-1A (Homo sapiens) [17]. Besides, the composite z-score was 0.475 with Torsin-1A (Homo sapiens) [18] and -0.0727 in assay [19]. Moreover, the z-score in assay [7] was -1.02; in assay [9] it was 1.08 (inactive); in [11] it was -0.547 (inactive); in assay [12], -0.197 (inactive); in assay [13], -0.322 (inactive); in assay [14], -0.647 (inactive).

Source of the values: PubChem BioAssay.
